Results published in PubChem BioAssay (NCI).
Where “and” joins values, the source holds several entries; their conditions need not be identical. Equal entries are not always repeated. This is part of a sample that, as a whole, favours compounds with a hit. Of some 79,000 tested, about 15% had one in any assay. Calls of active or inactive are those of the source. Rule as the data show it: active = growth inhibition above about 70%; inactive = the rest.

Columns and labels:
[1] = NCI Yeast Anticancer Drug Screen. Data for the rad52 strain (AID 147);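 also: 0% = growth of vehicle-treated control cultures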; conditions: S. cerevisiae rad52 mutant growth inhibition, hits give high values
How it was run: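 Vehicle-treated cultures served as the reference for growth inhibition of compound-exposed yeast bearing a DNA repair mutation.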

[2] = NCI Yeast Anticancer Drug Screen. Data for the wt1 strain (AID 149);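 also: 0% = growth of vehicle-treated wt1 cultures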; conditions: S. cerevisiae wt1 strain (SPY 50644) growth inhibition, hits give high values
How it was run: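 Growth inhibition read against vehicle controls after compound exposure of the wt1 yeast strain.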

[3] = NCI Yeast Anticancer Drug Screen. Data for the rad50EPP+ strain (AID 151);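 also: 0% = growth of vehicle-treated control cultures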; conditions: S. cerevisiae rad50 mutant strain, hits give high values
How it was run: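 In this screen, rad50EPP+ yeast were exposed to compounds. Growth inhibition was scored against vehicle-treated controls.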

[4] = NCI Yeast Anticancer Drug Screen. Data for the rad50 strain (AID 155);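 also: 0% = growth of vehicle-only cultures of the same strain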; conditions: S. cerevisiae rad50 strain growth inhibition, hits give high values
How it was run: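 Readout: growth inhibition relative to vehicle-treated cultures. Compound exposure was carried out in a genetically defined yeast strain deficient in DNA damage repair.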

[5] = NCI Yeast Anticancer Drug Screen. Data for the mec2-1 strain (AID 157); conditions: S. cerevisiae mec2-1 strain, hits give high values
How it was run: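 Vehicle-treated cultures served as reference for growth inhibition of compound-exposed mec2-1 yeast.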

[6] = NCI Yeast Anticancer Drug Screen. Data for the rad14 strain (AID 159);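 also: 0% = growth of vehicle-treated control cultures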; conditions: S. cerevisiae rad14 strain growth inhibition, hits give high values
How it was run: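 Growth inhibition vs vehicle controls; genetically altered yeast strain (DNA damage repair defect) treated with test compounds.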

[7] = NCI Yeast Anticancer Drug Screen. Data for the sgs1 mgt1 strain (AID 161);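 also: 0% = growth of cultures given vehicle only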; conditions: S. cerevisiae sgs1 mgt1 strain, hits give high values
How it was run: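 Genetically altered yeast, compound exposure, growth inhibition relative to vehicle.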

[8] = NCI Yeast Anticancer Drug Screen. Data for the CLN2oe strain (AID 163);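 also: 0% = growth of vehicle-only control cultures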; conditions: S. cerevisiae CLN2oe strain, hits give high values
How it was run: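 Inhibition relative to vehicle-treated yeast is reported. Cells: strain with genetic alteration in cell-cycle control, grown with compound.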

[9] = NCI Yeast Anticancer Drug Screen. Data for the cln2 rad14 strain (AID 165);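 also: 0% = growth equal to vehicle treated cultures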; conditions: S. cerevisiae cln2 rad14 strain, hits give high values
How it was run: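 Each compound was tested on cln2 rad14 yeast. Inhibition of growth was calculated against vehicle-exposed controls.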

[10] = NCI Yeast Anticancer Drug Screen. Data for the wt2 strain (AID 169);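 also: 0% = growth of vehicle-treated yeast cultures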; conditions: S. cerevisiae wt2 strain growth inhibition, hits give high values
How it was run: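 Inhibition of yeast growth was determined after compound treatment, normalised to controls receiving only vehicle.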

[11] = NCI Yeast Anticancer Drug Screen. Data for the mlh1 strain (AID 171);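 also: 0% = growth of vehicle-treated control cultures of the same strain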; conditions: S. cerevisiae mlh1 strain growth inhibition, hits give high values
How it was run: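 Vehicle-normalised growth inhibition of a repair- or checkpoint-altered yeast strain following compound treatment.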

[12] = NCI Yeast Anticancer Drug Screen. Data for the sgs1 strain (AID 173);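 also: 0% = growth of vehicle-only control cultures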; conditions: S. cerevisiae sgs1 mutant, hits give high values
How it was run: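 Screen format: yeast with repair or checkpoint alterations, compound exposure, growth read relative to vehicle.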

[13] = NCI Yeast Anticancer Drug Screen. Data for the mlh1 rad18 strain (AID 175); conditions: S. cerevisiae mlh1 rad18 strain growth inhibition, hits give high values
How it was run: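 Vehicle-treated cultures served as the reference for growth inhibition in a yeast strain carrying DNA damage repair alterations exposed to each compound.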

[14] = NCI Yeast Anticancer Drug Screen. Data for the rad18 strain (AID 177); conditions: S. cerevisiae rad18 mutant growth inhibition, hits give high values
How it was run: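 Test articles were incubated with altered yeast defective in DNA damage repair. Results are given as inhibition of growth versus vehicle.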

[15] = NCI Yeast Anticancer Drug Screen. Data for the bub3 strain (AID 167); conditions: S. cerevisiae bub3 mutant strain, hits give high values
How it was run: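 Readout: yeast growth inhibition, expressed relative to vehicle-only wells. The test organism is a mutant strain from a panel with lesions in DNA repair or checkpoint genes.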

[16] = at 5.0 µM (retest, dose inferred, filed as 0.5)
[17] = at 50.0 µM (retest, dose inferred, filed as 5.0)

Measured: growth inhibition

Nc1ccc2c(c1)sc1ccccc12
active: [1]; at 100.0 µM 99% | [2]; at 100.0 µM 99% | [3]; at 33.0 µM 89% | [3]; at 100.0 µM 98% | [4]; at 50.0 µM 85.4% | [4]; at 100.0 µM 99% | [5]; at 100.0 µM 99% | [6]; at 100.0 µM 98% | [8]; at 100.0 µM 95% | [10]; at 100.0 µM 99% | [11]; at 100.0 µM 99% | [12]; at 100.0 µM 99% | [13]; at 50.0 µM 94.2% | [14]; at 100.0 µM 99%
inactive: [1]; at 1.2 µM -3% | [1]; at 3.7 µM 2% | [1]; at 11.0 µM 3% | [1]; at 33.0 µM 30% | [2]; at 1.2 µM -5% | [2]; at 3.7 µM -7% | [2]; at 11.0 µM -10% | [2]; at 33.0 µM -11% | [3]; at 1.2 µM 1% | [3]; at 3.7 µM 13% | [3]; at 11.0 µM 38% | [4]; at 1.2 µM -20% | [4]; at 3.7 µM -1% | [4]; [16] -153% | [4]; at 11.0 µM 9% | [4]; at 33.0 µM 46% | [4]; [17] 54% | [5]; at 1.2 µM 1% | [5]; at 3.7 µM 0% | [5]; [16] -52% | [5]; at 11.0 µM -6% | [5]; at 33.0 µM 4% | [5]; [17] -24% | [5]; at 50.0 µM 33% | [6]; at 1.2 µM -3% | [6]; at 3.7 µM -6% | [6]; at 11.0 µM -1% | [6]; at 33.0 µM 15% | [7]; [16] -68% | [7]; [17] 40% | [7]; at 50.0 µM 63.1% | [8]; at 1.2 µM -2% | [8]; at 3.7 µM -5% | [8]; at 11.0 µM -3% | [8]; at 33.0 µM -5% | [9]; [16] -60% | [9]; [17] -50% | [9]; at 50.0 µM -13.4% | [10]; at 1.2 µM -1% | [10]; at 3.7 µM -2% | [10]; at 11.0 µM -4% | [10]; at 33.0 µM 0% | [11]; at 1.2 µM 9% | [11]; at 3.7 µM -4% | [11]; at 11.0 µM -5% | [11]; at 33.0 µM 21% | [12]; at 1.2 µM -1% | [12]; at 3.7 µM -1% | [12]; at 11.0 µM -2% | [12]; at 33.0 µM 46% | [13]; [16] -122% | [13]; [17] 38% | [14]; at 1.2 µM 0% | [14]; at 3.7 µM 6% | [14]; at 11.0 µM 27% | [14]; at 33.0 µM 56%

O=Nn1c2ccccc2c2ccccc21
active: [3]; at 100.0 µM 79% | [4]; at 100.0 µM 83% | [6]; at 100.0 µM 92% | [15]; [17] 95% | [11]; at 100.0 µM 93% | [14]; at 100.0 µM 86%
inactive: [1]; at 1.2 µM -15% | [1]; at 3.7 µM -18% | [1]; at 11.0 µM -22% | [1]; at 33.0 µM 5% | [1]; at 100.0 µM 68% | [2]; at 1.2 µM 2% | [2]; at 3.7 µM 21% | [2]; at 11.0 µM 7% | [2]; at 33.0 µM 9% | [2]; at 100.0 µM 60% | [3]; at 1.2 µM 0% | [3]; at 3.7 µM 18% | [3]; at 11.0 µM 9% | [3]; at 33.0 µM 50% | [4]; at 1.2 µM 12% | [4]; at 3.7 µM -1% | [4]; [16] -13% | [4]; at 11.0 µM -3% | [4]; at 33.0 µM 23% | [4]; [17] 13% | [4]; at 50.0 µM 27.5% and 25.4% | [5]; at 1.2 µM -17% | [5]; at 3.7 µM 2% | [5]; [16] -1% | [5]; at 11.0 µM 1% | [5]; at 33.0 µM 21% | [5]; [17] 9% | [5]; at 50.0 µM 16.7% and 11.6% | [5]; at 100.0 µM 65% | [6]; at 1.2 µM 10% | [6]; at 3.7 µM 6% | [6]; at 11.0 µM 11% | [6]; at 33.0 µM 49% | [7]; [16] 2% | [7]; [17] -10% | [7]; at 50.0 µM 5.25% and 16.6% | [8]; at 1.2 µM 11% | [8]; at 3.7 µM 4% | [8]; at 11.0 µM 11% | [8]; at 33.0 µM 2% | [8]; at 100.0 µM 65% | [9]; [16] 5% | [9]; [17] 67% | [9]; at 50.0 µM 3.15% and 40.1% | [15]; at 1.2 µM -7% | [15]; at 3.7 µM -9% | [15]; [16] -28% | [15]; at 11.0 µM -14% | [15]; at 33.0 µM -3% | [15]; at 50.0 µM 1.5% and 66% | [15]; at 100.0 µM 59% | [10]; at 1.2 µM -46% | [10]; at 3.7 µM -34% | [10]; at 11.0 µM -28% | [10]; at 33.0 µM -15% | [10]; at 100.0 µM 62% | [11]; at 1.2 µM 27% | [11]; at 3.7 µM 27% | [11]; at 11.0 µM 19% | [11]; at 33.0 µM 56% | [13]; [16] -16% | [13]; [17] 16% | [13]; at 50.0 µM 21.5% and 15.5% | [14]; at 1.2 µM 9% | [14]; at 3.7 µM 7% | [14]; at 11.0 µM -9% | [14]; at 33.0 µM 24%

Cc1ccc(Nc2c3c(c(C#N)c4nc5ccccc5n24)CCCC3)cc1
active: [1]; at 33.0 µM 70% | [1]; at 100.0 µM 72% | [4]; at 33.0 µM 71% | [4]; [17] 74% | [4]; at 100.0 µM 70%
inactive: [1]; at 1.2 µM 6% | [1]; at 3.7 µM 21% | [1]; at 11.0 µM 24% | [2]; at 1.2 µM 7% | [2]; at 3.7 µM 26% | [2]; at 11.0 µM 23% | [2]; at 33.0 µM 40% | [2]; at 100.0 µM 59% | [3]; at 1.2 µM 14% | [3]; at 3.7 µM 23% | [3]; at 11.0 µM 27% | [3]; at 33.0 µM 38% | [3]; at 100.0 µM 31% | [4]; at 1.2 µM 1% | [4]; at 3.7 µM 32% | [4]; [16] 31% | [4]; at 11.0 µM 23% | [4]; at 50.0 µM 63.3% | [5]; at 1.2 µM -15% | [5]; at 3.7 µM 15% | [5]; [16] 12% | [5]; at 11.0 µM 11% | [5]; at 33.0 µM 65% | [5]; [17] 58% | [5]; at 50.0 µM 66%
